Reference: PubChem BioAssay (EPA / NIEHS)
Active and inactive are the calls of the source. The calls were made as follows: active = hit-call score of the fitted dose curve at least 0.9, where 1 is the maximum; inactive = score below 0.9.

These compounds were tested on Intercellular Adhesion Molecule 1 (ICAM1), ICAM1 (gene 3383) (assay: LTEA_HepaRG_ICAM1: Life Technologies and Expression Analysis (LTEA) Assay for Intercellular Adhesion Molecule 1 (ICAM1) using HepaRG (AID 2283507)). Conditions: mRNA level, 48 h; actives raise or lower the signal.
Protocol: LTEA_HepaRG is a cell based, multiplexed-readout assay that uses HepaRG, a human liver cell line, with measurements taken at 48 hours after chemical dosing on a 96-well plate.LTEA_HepaRG_ICAM1 is one of 102 assay component(s) measured in the LTEA HepaRG cell culture assay. It is a marker of Fibrosis.Data from the assay component LTEA_HepaRG_ICAM1 was analyzed into 1 endpoint. This assay endpoint, LTEA_HepaRG_ICAM1, was analyzed with bidirectional fitting relative to DMSO as the negative control and baseline of activity. Using a type of inducible reporter, measures of mRNA induction for gain or loss-of-signal activity can be used to understand regulation of transcription factor activity. To generalize the intended target to other relatable targets, this assay endpoint is annotated to the cell adhesion molecules intended target family, where the subfamily is Immunoglobulin CAM.
A total of 1060 chemcials from the ToxCast library were tested in eight-point concentration-response experiments. Cell culture and cytotoxicity assays were conducted at Thermo Fisher Scientific's Custom Services facility (Madison, WI). A single lot of human HepaRG cells (Thermo Fisher Scientific, Frederick, MD) was used for the cell culture experiments. 96-well format collagen type I coated plates of human HepaRG cells were prepared using established methods. Briefly, cryopreserved HepaRG cells were thawed, plated at a density of approximately 100,000 cells/well in HepaRG Thaw, Plate, and General Purpose media (HPRG770, Thermo Fisher Scientific), and incubated for 48 hours. 0.5% DMSO was selected as vehicle control to balance the requisite need of DMSO in HepaRG cultures to maintain differentiation (for example, baseline metabolism, proportions of hepatocytes vs. cholangiocytes), while enabling further hepatic receptor pathway activation (for example, PXR and CAR) in response to chemical exposure. 48 hours after plating, the culture medium was replaced with HepaRG Serum-Free Incudtion Media. Cells were exposed to each test chemical in duplicate and maintained in CO2 incubators for another 48 hours. Chemical plates were thawed to room temperature and 200x concentrations of treatment groups were prepared. 8-point conentration-reponse curves were made with the highest exposure at 100 uM, followed by half-log dilutions, all in 0.5% DMSO. Each test plate contained variouse controls, induction positive controls (1mM phenobarbital), cytotoxicity positive controls ([…] aflatoxin B1), vehicle controls (0.5% DMSO), and total lysis controls (0.5% DMSO). Cell morphology images were taken using an Essen IncuCyte FLR automated microscope, with six 96-well plates imaged in about 24 minutes. Images were captured and exported and JPEG files. Spent culture media was transfered to black-well plates for the LDH assay, and remaining media was sorted at -80 C for later use. Cells were treated with RLT buffer and frozen until shipped for gene expression analysis. Total RNA was isolated from the cell suspension in 75 uL of Buffer RLT (Qiagen, Germantown, MD 20874) by Quintiles/Expression Analysis (Durham, NC) using a custom isolation procedure. Total RNA from each plate well was transferred to a preamplification plate. Fluidigm's 96.96 Dynamic ArrayTM (Fluidigm, Amsterdam, the Netherlands) technology was used for gene expression analyses by quantitative reverse transcription polymerase chain reaction (qRT-PCR, performed by Quintiles/Expression Analysis, Durham, NC)89. Standard TaqManTM Assays (Applied Biosystems/ThermoFisher Scientific, Foster City, CA) were used to assess the expression of 93 genes selected based on their selectivity and sensitivity to important hepatic receptors known to be modulated by environmental chemicals; importance in human hepatocyte functionality; and hepatotoxicity. […]

Structure (SMILES) | outcome | AC50
CC(=O)CC(C)(C)O | inactive | 
C=C(C)C(=O)OCCC(F)(F)C(F)(F)C(F)(F)C(F)(F)C(F)(F)C(F)(F)F | inactive | 
OC1CCCCC1 | inactive | 
CC(C)CCCCCCOC(=O)CCCCC(=O)OCCCCCCC(C)C | inactive | 
CCCCCCCCCCCCCCCS(=O)(=O)Oc1ccccc1 | inactive | 
ClC1=C(Cl)C(Cl)(Cl)C(Cl)=C1Cl | inactive | 
C#C[C@]1(O)CC[C@H]2[C@@H]3CCC4=CC(=O)CC[C@@H]4[C@H]3CC[C@@]21C | inactive | 
CC(=O)NC1(c2cccc(F)c2)CCN(CC[C@@]2(c3ccc(Cl)c(Cl)c3)CN(c3ccccc3)C(=O)CO2)CC1 |  | 49 µM (active)
CN1CCC[C@H]1c1cccnc1 | inactive | 
CCCOC(=O)c1ccc(O)cc1 | inactive | 
CCC(=C(c1ccc(O)cc1)c1ccc(OCCN(C)C)cc1)c1ccccc1 |  | 67.9 µM (active)
CCCCCCCC(=O)O |  | 0.405 µM (active)
c1ccc2c(c1)Cc1ccccc1-2 | inactive | 
CC(C)(C)c1cccc(C(C)(C)C)c1O | inactive | 
CC[C@H](C)[C@@H](C(=O)O)n1sc2ccccc2c1=O | inactive | 
C[C@@H]1C[C@H]2[C@@H]3CCC4=CC(=O)C=C[C@]4(C)[C@@]3(F)[C@@H](O)C[C@]2(C)[C@@]1(O)C(=O)COP(=O)(O)O | inactive | 
Nc1cccc2c(N)cccc12 | inactive | 
O=[N+]([O-])c1ccc(O)cc1 | inactive | 
Cc1cc(CCN2CCN(c3nsc4ccccc34)CC2)cc2c1NC(=O)CC2(C)C | inactive | 
COC(=O)CCCCC(=O)OC | inactive | 

Structure (SMILES) | outcome | AC50
CCCOc1sc(C(=O)N2CCC(c3cc(CN)ccc3F)CC2)c(C)c1Br | inactive | 
c1ccc2c(c1)ccc1ccccc12 | inactive | 
CC#C[C@]1(O)CC[C@H]2[C@@H]3CCC4=CC(=O)CCC4=C3[C@@H](c3ccc(N(C)C)cc3)C[C@@]21C |  | 26 µM (active)
CC(C)(C)CC(C)(C)c1ccc(O)c(-n2nc3ccccc3n2)c1 | inactive | 
CCCCCCCCC(=O)O | inactive | 
CCCCC(CC)COC(=O)CCCCC(=O)OCc1ccccc1 (stereo not given) | inactive | 
c1ccc2cc3c(ccc4ccccc43)cc2c1 | inactive | 
CN(C)C=O | inactive | 
CC(O)CO (stereo not given) | inactive | 
Cc1oc(-c2ccccc2)nc1CCOc1ccc(C[C@H](Nc2ccccc2C(=O)c2ccccc2)C(=O)O)cc1 |  | 26.8 µM (active)
NC(=O)N1C(=O)C(C(=O)c2cc(Cl)cs2)c2cc(F)c(Cl)cc21 (stereo not given) |  | 19.9 µM (active)
CCc1nn(C2CCCCC2)c2cc(C3(C#N)CCC(C(=O)O)CC3)ccc12 (stereo not given) |  | 28.7 µM (active)
OC1CCC(C2CCCCC2)CC1 (stereo not given) | inactive | 
O=C(OCCOCCOC(=O)c1ccccc1)c1ccccc1 | inactive | 
CC[C@H](c1ccc(O)cc1)[C@@H](CC)c1ccc(O)cc1 | inactive | 
NC(=O)N(O)[C@@H]1C=C[C@H](Oc2cccc(Oc3ccc(F)cc3)c2)C1 |  | 37.3 µM (active)
CCCCCCCCOC(=O)CCCCCCCCC(=O)OCCCCCCCC | inactive | 
CCCCCCCCCCCCc1ccccc1S(=O)(=O)O |  | 82.1 µM (active)
CCOC(=O)CC(O)(CC(=O)OCC)C(=O)OCC | inactive | 
CCCCCCCCCCCCN1CCCC1=O | inactive | 
